# This is a sample that favours compounds with a hit; in the whole collection about 0.63% have one here.
# gsp ag: qHTS for Agonist of gsp, the Etiologic Mutation Responsible for Fibrous Dysplasia/McCune-Albright Syndrome: qHTS. gsp mutant cells, cAMP HTRF, 30 min. Potency, µM (highest dose often 76.9 µM), actives largely listed as activators. actives 0.13% (n = 340,000). AID 624287, 2012; active = well fitted activation curve with a large enough effect; inconclusive = small, poorly fitted or top-dose-only effect, or another doubt; inactive = no such curve, though single readings can be large or run the other way; cell line not stated here;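 note: phosphodiesterase inhibitor Ro 20-1724 added with compounds to block cAMP breakdown; nearly all actives have a fitted effect of over 60% in size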
#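 Cells stably selected in G418 were plated at 2000/well, grown 16-24 hr, then given compounds in DMSO with the PDE inhibitor […] (300 uM solution added) for 30 min at 37C; cAMP was read by HTRF.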
# TSHR antagonist: Antagonists of the Thyroid Stimulating Hormone Receptor: HTS campaign; activity change, negative = inhibition, % at 11.5 µM; TSHR-expressing cells, TSH-stimulated cAMP HTRF, 2 h; stronger effect = lower value; actives 0.2% (n = 330,000); AID 504810, 2011; Thyrotropin receptor (Homo sapiens), P16473;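 active = activity change below a set negative limit, meaning inhibition stronger than a set level, cut at about -70% in these data; inconclusive = activity change between two set negative limits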
#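 Inhibition of cAMP made by TSHR-expressing cells under TSH stimulation (4nM final, EC80; 2 h, 37 deg C) is quantified with a one-step lysis HTRF kit, anti-cAMP cryptate versus cAMP-d2.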
# Pin1 inhibitor: qHTS Assay to Find Inhibitors of Pin1; Pin1 FP peptide displacement, HiFluor488, 10 min; AID 504891, 2011; Potency, µM (doses to about 115 µM), usual class: inhibitors; actives 0.009% (n = 390,000); active = well fitted inhibition curve with a large enough effect in the polarisation, with a control signal flat, not every such curve was filed as active; inconclusive = small, poorly fitted or top-dose-only effect, or effect the other way, or a change in a side signal; inactive = no such curve, though single readings can be large or run the other way; the % refers to the polarisation
# Target sequence (Q13526 whole entry, looked up): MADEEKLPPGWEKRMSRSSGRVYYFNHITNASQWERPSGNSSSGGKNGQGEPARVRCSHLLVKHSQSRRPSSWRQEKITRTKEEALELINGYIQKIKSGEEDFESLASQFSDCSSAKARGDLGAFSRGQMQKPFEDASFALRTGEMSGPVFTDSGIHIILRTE
# TCR activator: Activators of T cell receptors: qHTS campaign. 330,000 tested, under 10 active. AID 504894, 2011. primary human leukocytes, anti-CD3, IL-2 HTRF, 48 h. Potency, µM (titrated, usually from 9.22 µM), actives largely listed as activators; active = well fitted activation curve with a large enough effect; inconclusive = small, poorly fitted or top-dose-only effect, or another doubt; inactive = no such curve, though single readings can be large or run the other way
#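 Readout: HTRF IL-2, Eu-cryptate/d2 antibody pair, 320nm excitation, 665nm emission. Stimulus: a-CD3 beads, no co-stimulation. Cells: primary human leukocytes. Exposure: 48 hr with compound.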
# gsp antagonist: qHTS for Antagonists of gsp, the Etiologic Mutation Responsible for Fibrous Dysplasia/McCune-Albright Syndrome: qHTS; gsp-mutant cells, cAMP HTRF, 30 min; Potency, µM (doses to about 76.9 µM), hits mostly inhibitors; actives 0.4% (n = 340,000); calls by dose curve; cell line not stated here;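 note: intracellular cAMP measured with PDE inhibitor Ro 20-1724 present during compound exposure; nearly all actives have a fitted effect of over 65% in size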
#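 G418-selected cells were plated in DMEM/10% FBS for 16-24 h at 37C, then treated with compounds plus the PDE inhibitor […] (300 uM solution added) for 30 min at 37C. Intracellular cAMP was measured by HTRF after 30 min lysis at room temperature.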
# Hits are given with their value; – = inactive; ? = inconclusive; · = no result shown; [ ] = remark or other dose.
SMILES,gsp ag,TSHR antagonist,Pin1 inhibitor,TCR activator,gsp antagonist
N#C/C(=N\Nc1cccc(Cl)c1)C(=O)c1ccccc1,–,–,?,–,16µM
O=c1cc(-c2ccccc2Cl)oc2c(NS(=O)(=O)c3cc(Cl)cc(Cl)c3O)ccc(O)c12,·,?,22.4µM,–,?
Cc1ccccc1NCN1C(=O)C2C3C=CC(C3)C2C1=O (centres undefined),–,–,–,–,–
COc1cc(OCc2ccccc2)c2c(CCC(=O)O)cc(=O)oc2c1,–,·,?,–,–
CN1/C(=C\C(=O)COc2ccc3c(c2)OCO3)C(C)(C)c2ccccc21,–,–,?,–,40µM
CCOC(=O)C1=C(C)N=c2s/c(=C/c3ccc(OCC(=O)O)c(OC)c3)c(=O)n2C1c1ccc(Cl)cc1 (centres undefined),–[15.4 µM],·,?,–,35µM
COc1cc2c(cc1NC(=O)CSc1ccccc1)oc1ccccc12,–,–,–,–,?
Cc1cc(NC(=O)CSc2nc(CCC3CCCC3)nc3ccccc23)no1,–,–,–,–,–
O=[N+]([O-])c1ccc(-c2cn3c(n2)CCC3)cc1,14.1µM,–,–,–,–
CN(C)c1ccc(C2C3C(=O)N(c4ccc(C(=O)O)cc4)C(=O)C3ON2c2ccccc2)cc1 (centres undefined),–,–,?,–,–
COc1ccc2nnc(-c3ccccc3)n2n1,16µM,–,–,–,–
CCOC(=O)CSc1ccc2nnc(-c3cccnc3)n2n1,10µM,–,–,–,–
O=C(Nc1ccccc1)Nc1cc(OCC(F)(F)F)cc(OCC(F)(F)F)c1,–[15.4 µM],–,–,–,32µM
O=C(Nc1cccc(Br)c1)c1ccc2nc(N3C(=O)CCC3=O)sc2c1,–,–,–,–,35µM
Cc1cccc2cc(/C=N/NC(=O)c3ccncc3)c(Cl)nc12,–,–,–,–,–
CCc1oc2ccccc2c1C(=O)c1cc(Br)c(O)c(Br)c1,·,-70,–,–,–
O=C(COc1ccc(Cl)cc1)Nc1ncc([N+](=O)[O-])s1,–[15.4 µM],–,–,–,35µM
Cc1ccc(CN2C(=O)c3ccccc3Sc3ccc(C(=O)NCCCN4CCOCC4)cc32)cc1,–,-138,–,–,–
Cc1[nH]n(-c2ccccc2)c(=O)c1Sc1ccc(Cl)cc1,–,–,–,–,–
Cc1csc(=O)n1CCC(=O)OCC(=O)c1c(N)n(CC(C)C)c(=O)n(C)c1=O,–,–,–,–,–
CC(=O)c1nc(N2C(=O)CC(Cc3ccccc3)C2=O)sc1C (centres undefined),16µM,–,–,–,–
O=C(NC1CCCCCCC1)c1cc(COc2ccc3ncccc3c2)on1,–[15.4 µM],–,–,–,40µM
O=C(CSC1=NCCS1)Nc1ccc(F)cc1,–,–,–,–,8.9µM
COc1ccccc1CCC(=O)N(CCC1=CCCCC1)c1c(N)n(Cc2ccccc2)c(=O)[nH]c1=O,–,·,–,–,–
COc1ccc(-c2cc(=O)[nH]c(=S)[nH]2)cc1,10µM,–,?,–,–
SMILES,gsp ag,TSHR antagonist,Pin1 inhibitor,TCR activator,gsp antagonist
Cc1cc(=O)[nH]c(SCC(=O)Nc2cccc(S(=O)(=O)N3CCOCC3)c2)n1,16µM,–,–,–,–
CC(C)(C)C1(C)OC(C(=O)NC2CCCCC2)C(C(=O)NC2CCCCC2)O1 (centres undefined),–,–,–,·,–
CCOC(=O)c1ccc2nc(C(F)(F)F)[nH]c(=O)c2c1,–,–,–,–,?
Cc1ccc(CNC(=O)CCCCCNC(=O)N2CCn3c2nc2ccccc23)cc1,–,–,–,–,–
Cc1sc2nc(SCc3ccc(C(=O)O)cc3)n(Cc3ccco3)c(=O)c2c1C,–[15.4 µM],–,?,–,25µM
Cc1ccc(C(=O)OC(C)C(=O)NC2CCCCC2C)cc1S(=O)(=O)N1CCOCC1 (centres undefined),–,–,–,–,–
CSC1=NCCN1S(=O)(=O)c1ccc(C)cc1,–,–,–,–,–
Cc1ccc(-n2nc3c4c(cccc4c2=O)-c2ccccc2-3)cc1,–,–,–,–,–
CC(C)(C)NC(=O)[C@@H]1CN(Cc2cccnc2)CCN1C[C@@H](O)C[C@@H](Cc1ccccc1)C(=O)N[C@H]1c2ccccc2C[C@H]1O,·,·,–,–,–
NC(=O)c1ccccc1NC(=O)CSC1=NCCS1,–,–,–,–,–
Cc1cc(NC(=O)CSc2nc3ccccc3n2CCC#N)no1,–[15.4 µM],–,–,–,10µM
CN(c1ccc(-c2csc(NC(=O)C3CC(=O)N(Cc4ccco4)C3)n2)cc1)S(C)(=O)=O (centres undefined),–,–,?,–,–
CCn1c(=NC(=O)CS(=O)(=O)c2ccc(C)cc2)sc2cccc(OC)c21,–,–,–,–,35µM
Cc1ccc(C(=O)Nc2ccc3c(c2)C(=O)N(C)C3=O)c(C)c1,35.5µM,–,–,–,–
COc1cccc(CNC(=O)C2CCCN(S(=O)(=O)N(C)c3ccc(F)cc3)C2)c1OC (centres undefined),·,·,–,·,·
COc1ccc(NC(=O)c2cc(-c3ccccc3)nc3c2cnn3C(C)C)cc1,–,–,–,–,28µM
COc1ccc(C(=O)Nc2ccc(Cl)c(S(=O)(=O)Nc3ccccc3OC)c2)cc1,–,?,–,–,–
Cc1nnc(NC(=O)CCCCCN2C(=O)C3C4C=CC(C4)C3C2=O)s1 (centres undefined),–,–,–,–,50µM
Cc1oc2cc3oc(=O)c(CC(=O)NCC(=O)N[C@@H](C(=O)O)c4ccccc4)c(C)c3cc2c1C,·,–,?,–,–
Cc1onc(-c2ccccc2)c1NC(=O)N(Cc1ccccc1)C(C)C,–,-117,–,–,–
O=C(NCCC1=CCCCC1)C(=O)NCC1OCCCN1S(=O)(=O)c1ccccc1 (centres undefined),–,-90,–,–,–
O=P(Cc1ccccc1O)(c1ccccc1)c1ccccc1,–[15.4 µM],–,–,–,–
C=CCn1c(=O)n2ncnc2c2c3c(sc21)CCCC3,–,–,–,–,–
Nc1ccc(S(=O)(=O)Nc2nccc(/C=C/c3cccc(Br)c3)n2)cc1,–[15.4 µM],–,–,–,–
Cc1cc(=O)[nH]c(SCC(=O)O)c1C#N,–,–,–,–,–
O=C(O)c1ccccc1SCc1cn2cc(Br)ccc2n1,10µM,–,–,–,–
CCn1c(SCCN2CCOCC2)nc2c1c(=O)n(C)c(=O)n2C,–[15.4 µM],–,–,·,–
O=[N+]([O-])c1cccc2ccc(/C=C/c3ccc(Cl)cc3)nc12,–,–,–,–,–
O=C(Nc1nnc(C2CC2)s1)C1COc2ccccc2O1 (centres undefined),–[15.4 µM],–,–,–,·
C/C(=N/NC(=O)c1ccccn1)c1ccncc1,–[15.4 µM],–,–,–,–

# Screening data as filed in PubChem BioAssay.
